PubChem BioAssay AID686971 (National Center for Advancing Translational Sciences (NCATS), 2013)
The campaign covered roughly 360,000 compounds. About 7,500 (2.1%) were called active. About 8% were inconclusive and are not listed. The sample holds actives, similar compounds and a random draw of the others, so the mix is not that of the screen. Unmarked numbers belong to inactive results. The call rests on the fitted dose curve; in most records, active means well fitted cell-killing curve with a large enough effect; inconclusive means small, poorly fitted or top-dose-only effect, or effect the other way, or another doubt; inactive means no such curve, though single readings can be large or run the other way.

Test: qHTS for induction of synthetic lethality in tumor cells producing 2HG: qHTS for the HT-1080-IDH1KD cell line;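 on activity, negative = toxicity: 0% = DMSO wells and -100% = cell-free medium wells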
Conditions: HT-1080 IDH1 knockdown viability, ATP luminescence, 48 h; series mostly up to 46.1 µM; activity, negative = toxicity: at the top concentration
Method in brief: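 CellTiter-Glo luminescence after 48 h compound exposure at 37 degrees C of IDH1-knockdown HT-1080 cells in 5% FBS RPMI. %Activity scaled between DMSO wells and cell-free media wells, with curves fitted and assigned curve classes.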
Potency means the concentration at half of the fitted maximal effect.

SMILES | activity, negative = toxicity | Potency
CC1=C(C(=O)N2CCOCC2)CC(CC(=O)NCCN2CCOCC2)C(=O)N1CCC1=CCCCC1 (centres undefined) | 7.72% | –
COc1cccc(C(NC(C)=O)c2nc(-c3ccccc3OC)cs2)c1 (centres undefined) | 3.25% | –
Cc1ccc(-c2csc(-c3c[nH]c4ccccc34)n2)cc1 | -7.85% | –
COc1ccc(C(=O)NN(C)c2nc(-c3ccccc3)cc(C)c2S(C)(=O)=O)cc1 | 4.2% | –
O=NN(CCCl)C(=O)NCCc1cccc[n+]1[O-] | 17.2% | –
CC(=O)Nc1cccc(-c2cc3nc(NCc4cccnc4)n(C)c(=O)c3s2)c1 | 1.49% | –
CCC(CO)Oc1cc(NCc2ccccc2)c2ncn(C3CCCC3)c2c1 (centres undefined) | -20.2% | –
O=C(NCc1ccccc1)C(c1ccc(F)cc1)N1CCN(C(=O)C2CCCO2)CC1 (centres undefined) | 21.4% | –
CCOC(=O)[C@]12CCCC=C1N(CCC1=CCCCC1)C(=O)[C@H](CC(=O)N1CCSCC1)C2 | -6.14% | –
CCOc1ccc(-c2cc(C(=O)N/N=C/c3ccc(O)cc3)c3ccccc3n2)cc1 | – | 5.8 µM (active)
C[N+](C)(C)CCNC(=O)c1c[nH]c2ccccc12 | 7.44% | –
O=C(NCCc1ccccc1)C1CCN(S(=O)(=O)c2ccc(Br)s2)CC1 | -5.3% | –
NC(=O)NC(CC(=O)NNC(=O)c1ccccn1)c1ccc(Cl)cc1 (centres undefined) | -25.6% | –
Cc1c(C(=O)N2CCCc3ccccc32)sc2nc(-c3ccccc3)cn12 | 8.39% | –
CC(=O)OC1CCC2(C)C(=CCC3C4CC(=O)N(O)C(=O)C4(C)CCC32)C1 (centres undefined) | – | 25.9 µM (active)
Cc1ccc(C)c(S(=O)(=O)N2CCN(c3ncnc4sccc34)CC2)c1 | – | 4.61 µM (active)
CN(C)C(=O)c1cccc(-c2cnc3c(NC=O)cc(-c4ccc(C(=O)N5CCOCC5)cc4)cn23)c1 | -13.6% | –
COc1ccc(/C=N/NC(=O)C2CC2)c(OC)c1OC | 16.6% | –
CN(c1ccccc1)S(=O)(=O)c1ccc(C(=O)NCc2cccnc2)cc1 | -0.678% | –
Fc1cccc(Cc2c(-c3cccc(Cl)c3)nc3ccc(Br)cn23)c1 | -22.4% | –
Cc1[nH]c2ccccc2c1C(=O)COC(=O)c1c(-c2ccccc2)noc1C | – | 23.1 µM (active)
C[C@@H]1CN([C@H](C)CO)C(=O)CCCn2nncc2CO[C@@H]1CN(C)S(=O)(=O)c1cccc(C#N)c1 | -7.06% | –
COC(=O)C1=C(Nc2ccc(OC)cc2)C=C(C)C(C(=O)OC)C1c1ccc(C)cc1 (centres undefined) | -3.99% | –
CN(Cc1ccccc1)C(=O)[C@@H]1CCCN1C(=O)[C@@H]1CCCN1C(=O)c1c(F)cccc1F | 2.52% | –
COc1ccc(-c2csc(Nc3cccc(C)n3)n2)cc1OC | -8.86% | –

SMILES | activity, negative = toxicity | Potency
O=C(NCc1cccnc1)c1cc(C2CCCN(C(=O)CCCc3ccccc3)C2)on1 (centres undefined) | 14% | –
O[C@H]1CN(Cc2cccs2)[C@@H](c2ccc(Cl)cc2)C[C@@H]1n1cc(C2CC2)nn1 | 4.5% | –
COc1ccc(S(=O)(=O)/N=C2\C=C(NS(=O)(=O)c3ccccc3)C(=O)c3ccccc32)cc1 | – | 20.6 µM (active)
Clc1cccc(-c2nc(NCC3CCCO3)c3ccccc3n2)c1 (centres undefined) | -27.2% | –
COc1ccc(-c2nnc(-c3ccc4ccccc4c3)o2)cc1 | 14.4% | –
O=[N+]([O-])c1ccc(C=NN=Cc2ccc([N+](=O)[O-])cc2)cc1 | 10.6% | –
O=C(/C=C/[C@H]1O[C@@H](n2ccc(=O)[nH]c2=O)[C@H](O)[C@@H]1O)NCc1ccccn1 | 18.2% | –
C[C@@H](NC(=O)OC(C)(C)C)c1nnc(S(=O)(=O)Cc2ccccc2)o1 | – | 18.4 µM (active)
O=S1(=O)CC(N2CCN(CCO)CC2)CN1Cc1cn(Cc2ccc(Cl)cc2)nn1 (centres undefined) | 6.6% | –
O=C1/C(=C\c2ccc([N+](=O)[O-])cc2)CS(=O)(=O)C/C1=C/c1ccc([N+](=O)[O-])cc1 | – | 3.66 µM (active)
Cc1ccccc1C(=O)Nc1ccccc1NC(=O)c1ccccc1C | 0.652% | –
CCc1nc2ccc(C(=O)Nc3ccc(OC)c(OC)c3)cn2c1N(C)C(=O)c1cccc(OC)c1 | 2.78% | –
Cc1ccc(Cc2cnc(N)s2)o1 | -24.2% | –
CCCNC(=O)C1CC(=O)N(c2ccc(OCc3ccccc3)cc2)C1 (centres undefined) | -6.41% | –
COc1ccc(C(=O)Nc2ccc(C3(C#N)CCCC3)cc2)cc1OC | -14.8% | –
Cc1ccc(NC(=S)N(CCCN2CCCC2)Cc2cccn2Cc2ccc(Cl)cc2)cc1 | – | 23.1 µM (active)
COc1ccc(C(=O)N2CCCCC2c2cc(C(=O)Nc3ccccc3)no2)cc1 (centres undefined) | 0% | –
CCc1nc2c(OCC(N)=O)cccn2c1N(C)C(=O)c1ccc(OC)cc1 | 3.04% | –
CC(=O)Nc1ccc2nc(NC(=O)CS(=O)(=O)c3ccc(F)cc3)sc2c1 | -0.314% | –
Cc1ccccc1NC(=O)NCC1CCN(Cc2cccc(Cl)c2)CC1 | -1.74% | –
COc1ccc(CN2CCC(n3nccc3NC(=O)CCCc3ccccc3)CC2)cc1C | – | 18.4 µM (active)
Cc1[nH]c2ccccc2c1C(=O)CSCC(=O)O | 2.2% | –
O=C(CCc1ccccc1)NNc1ccc(F)cc1 | – | 2.31 µM (active)
COc1ccc(-c2c(C#Cc3ccccc3)c3ccccc3n2C)cc1 | 10.4% | –
CCCCC(O)C1=C[N+](=O)CC=C1 (centres undefined) | 2.6% | –

SMILES | activity, negative = toxicity | Potency
O=C(c1cc(C2CCCCN2S(=O)(=O)c2ccccc2)on1)N1CCOCC1 (centres undefined) | 19.8% | –
C[C@@H]1CN([C@H](C)CO)S(=O)(=O)c2ccc(C#C[C@@H](C)O)cc2O[C@@H]1CN(C)Cc1ccc(-c2ccccc2)cc1 | -29.6% | –
O=[N+]([O-])c1ccc(N2CCOCC2)cc1 | -1% | –
C=CCn1c2c(c3ccccc31)CCC2 | 9.84% | –
O=C(NN=Cc1ccccc1)c1ccccc1 | 12.9% | –
COc1ccc(/C=C2\SC(=S)N(CCC(=O)N3CCOCC3)C2=O)cc1OC | 11.1% | –
CCn1cc(CN2CCC(C(=O)Nc3cccc(-c4cccc(Cl)c4)c3)CC2)cn1 | – | 18.4 µM (active)
Cn1c(Cc2cccc3ccccc23)nnc1SCC(=O)N1CCN(c2cccc(Cl)c2)CC1 | – | 20.6 µM (active)
O=C(Nc1cccc(Cl)c1)c1cc([N+](=O)[O-])ccc1N1CCN(CCO)CC1 | -0.581% | –
COc1cccc(CNC(=O)Cc2csc(Nc3nc(=S)[nH]c4ccccc34)n2)c1 | -11% | –
O=C(CCC(=O)Nc1ccccc1)N/N=C/c1ccccc1F | 12.4% | –
N#Cc1c(NC(=O)C2CCCO2)sc2c1CCCCC2 (centres undefined) | -1.25% | –
CCCNC(=O)c1cc(C2CCCCN2S(=O)(=O)c2cn(C)cn2)on1 (centres undefined) | 0% | –
Cc1nc(N=C(N)N)nc2c(C)cccc12 | – | 32.6 µM (active)
CN(C)CCCOc1ccc(-c2ccc3nccn3c2)cn1 | 2.09% | –
Cc1cc2c(cc1C)N1C(=O)c3cc4ccccc4cc3NC(=O)C1C(=O)N2 (centres undefined) | 1.1% | –
C=CCNC(=O)/C(=C\c1cccc([N+](=O)[O-])c1)NC(=O)c1ccccc1 | 17.2% | –
CCOC(=O)c1cc2cc(OC)ccc2n1C1CCN(C)CC1 | -23.1% | –
CC(C)C1Cc2[nH][nH]c(=O)c2C(c2ccc(Cl)cc2)O1 (centres undefined) | 2.43% | –
O=C(CCCN1CCc2[nH]c3ccc(F)cc3c2C1)c1ccc(F)cc1 | – | 20.6 µM (active)
C[C@@H]1CC[C@@]2(OC1)O[C@H]1C[C@H]3[C@@H]4CC=C5C[C@@H](O)[C@H](O)C[C@]5(C)C4CC[C@]3(C)[C@H]1[C@@H]2C (some centres undefined) | 0% | –
C=CCNc1cnn(-c2ccc(C)cc2)c(=O)c1Cl | 5.14% [at 9.24 µM] | –
COc1cccc(C(O)c2ncc(-c3ccc4ccccc4c3)[nH]2)c1 (centres undefined) | 0.29% | –
O=C(COC(=O)c1cncc(Br)c1)Nc1ccc(S(=O)(=O)N2CCOCC2)cc1 | -1.98% | –
CCNC(=O)c1ccc(OCC(=O)Nc2ccc(F)cc2)c(OC)c1 | 17.7% | –

SMILES | activity, negative = toxicity | Potency
CCc1ccc(C(CNc2nc(C(F)(F)F)nc3ccccc23)N(C)C)cc1 (centres undefined) | – | 20.6 µM (active)
O=C1CCCC2=C1C(c1ccccc1)n1c(s/c(=C/c3cccc(F)c3)c1=O)=N2 (centres undefined) | 20.1% | –
Nc1ncnc2c1ncn2[C@@H]1O[C@H](C(=O)NS(=O)(=O)c2c(Cl)nc3sccn23)[C@@H](O)[C@H]1O | 13.5% | –
COc1ccc(CNC(=O)C2CC(c3ccc(C(F)(F)F)cc3)=NO2)cc1 (centres undefined) | -25.8% | –
COc1ccc(-c2cnc3c(c2)C(=O)N([C@H](C)CO)C[C@@H](C)[C@H](CN(C)Cc2ccccc2)O3)cc1 | -1.8% | –
CC(=O)Nc1ccc(S(=O)(=O)NNC(=O)CCc2ccccc2)cc1 | -5.47% | –
C[C@@H]1CN([C@@H](C)CO)C(=O)CCCn2nncc2CO[C@H]1CN(C)Cc1ccc(C(F)(F)F)cc1 | 5.94% | –
COc1ccc(NC(=O)N(C)C[C@@H]2OCc3cn(nn3)CCCC(=O)N([C@H](C)CO)C[C@H]2C)c(OC)c1 | -13.7% | –
O=C(CC(CC(=O)c1ccccc1)c1ccco1)c1ccccc1 | 0.921% | –
Cc1ccccc1C1=N/C(=C/c2cccnc2)C(=O)O1 | 13.6% | –
O=C(Cc1csc(Nc2nc(=S)[nH]c3ccccc23)n1)NCCCN1CCN(c2cccc(Cl)c2)CC1 | – | 20.6 µM (active)
COc1cc(NC(=O)c2[nH]cnc2C(N)=O)cc(C(=O)Nc2cccc(C(F)(F)F)c2)c1 | – | 20.6 µM (active)
CC(C)CCC(=O)Nc1cc(S(=O)(=O)N2CCOCC2)ccc1N1CCCC1 | 0.313% | –
COc1cc(C#Cc2ccc3cc(CCCO)oc(=O)c3c2)cc(OC)c1 | – | 2.06 µM (active)
Fc1cnc(N2CCOCC2)nc1NCc1ccccc1 | 3.11% | –
CC(C)[C@H](NC(=O)c1ccccc1F)C(=O)Nc1cccc(S(=O)(=O)N2CCOCC2)c1 | 0.177% | –
CCN(CC)C(=O)C1=C(C)N(Cc2ccccc2)C(=O)C(CC(=O)NC(c2ccccc2)c2ccccc2)C1 (centres undefined) | -2.22% | –
Cn1cc(C(=O)c2ccc(Cl)cc2Cl)cc1C(=O)NN | -23% | –
COc1cccc(-c2cc(NC(C)=O)c3ncc(-c4cccc(C(C)=O)c4)n3c2)c1 | -20.1% | –
CC1=NNC(=O)C1CCC(=O)N/N=C(\C)c1ccc(Cl)cc1 (centres undefined) | 0.912% | –
Cc1c(C(=O)Nc2ccccn2)oc2ccc(Br)cc12 | 0.189% | –
COc1cccc(-c2cc3nc(NCc4ccccc4OC)n(C)c(=O)c3s2)c1 | -4.35% | –
Cn1c(NC(=O)c2ccccc2)nc2ccccc21 | -20% | –
Cn1c(CCN2CCN(c3ccccn3)CC2)nc2cc(NS(=O)(=O)c3ccc(F)cc3)ccc21 | -25.1% | –
